Experimental data from PubChem BioAssay (NCATS).
Where “and” joins values, the source holds several entries; their conditions need not be identical. Identical values can stand only once. Records with an inconclusive call do not appear. A number with no mark means an inactive call. Calls follow the shape of the dose curve; as a rule, active = well fitted activation curve with a large enough effect; inconclusive = small, poorly fitted or top-dose-only effect; inactive = flat fitted curve, though single readings scatter.

Experiment: qHTS assay for environmental chemicals that activate the Aryl hydrocarbon Receptor (AhR) signaling pathway (AID 651777); also: % of control where 0% means no effect; nearly all actives have a fitted effect of over 15% in size
Settings: 1A2-DRE human hepatoma cells, luciferase, 24 h; activation: stronger effect = higher value
How it was run: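 Reporter gene assay: hepatoma cells with DRE/CYP1A2-luciferase, 24 hr compound incubation at 37 C, 5% CO2, luminescence after One-Glo (30 min, RT).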

SMILES	activation
C=C(C)[C@H]1Cc2c(ccc3c2O[C@@H]2COc4cc(OC)c(OC)cc4[C@@H]2C3=O)O1	3.42%
Nc1ccncc1	-2.98%
C[C@@H]1O[C@@H](O[C@H]2C[C@@H](O)[C@]3(CO)[C@H]4[C@H](O)C[C@]5(C)[C@@H](C6=CC(=O)OC6)CC[C@]5(O)[C@@H]4CC[C@]3(O)C2)[C@H](O)[C@H](O)[C@H]1O	6.71%
NCC(O)c1ccc(O)cc1 (configuration not stated)	-0.493%
CCCC(C)(COC(N)=O)COC(=O)NC(C)C (configuration not stated)	0.419% and -1.4%
O=c1[nH]c2ccccc2n1C1CCN(CCCC(c2ccc(F)cc2)c2ccc(F)cc2)CC1	1.32%
CNCC(O)c1ccc(O)cc1 (configuration not stated)	-0.394%
